# Screening results (PubChem BioAssay)
# Compounds with a hit are over-represented: about 18% of the library has one in this group of screens.
# Six1-Eya2 blk: inhibitors of human Six1/Eya2 interaction. AlphaScreen GST-Six1/His-Eya2 binding, biochemical; hits give low values. AID 651725. 360,000 tested, 0.56% active. activity change, % (concentration not given with the values); in the data active means activity change below about -65%; inconclusive means mostly about -30% to -63%
# Target sequence (O00167 whole entry, looked up): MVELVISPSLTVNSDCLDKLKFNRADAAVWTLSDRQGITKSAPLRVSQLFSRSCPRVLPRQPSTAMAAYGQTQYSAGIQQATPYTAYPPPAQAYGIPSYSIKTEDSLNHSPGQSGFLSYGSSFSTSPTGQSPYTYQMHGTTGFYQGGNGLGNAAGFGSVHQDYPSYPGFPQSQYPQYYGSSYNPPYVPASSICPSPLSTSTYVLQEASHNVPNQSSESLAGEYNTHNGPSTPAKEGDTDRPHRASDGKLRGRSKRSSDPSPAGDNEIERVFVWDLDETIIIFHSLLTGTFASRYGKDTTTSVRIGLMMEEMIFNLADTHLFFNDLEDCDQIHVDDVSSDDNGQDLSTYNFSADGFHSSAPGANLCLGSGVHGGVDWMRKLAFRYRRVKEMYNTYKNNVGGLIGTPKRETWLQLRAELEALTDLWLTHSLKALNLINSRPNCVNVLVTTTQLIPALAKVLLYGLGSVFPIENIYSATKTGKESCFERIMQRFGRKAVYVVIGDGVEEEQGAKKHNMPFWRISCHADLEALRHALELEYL
# Target sequence (Q15475 whole entry, looked up): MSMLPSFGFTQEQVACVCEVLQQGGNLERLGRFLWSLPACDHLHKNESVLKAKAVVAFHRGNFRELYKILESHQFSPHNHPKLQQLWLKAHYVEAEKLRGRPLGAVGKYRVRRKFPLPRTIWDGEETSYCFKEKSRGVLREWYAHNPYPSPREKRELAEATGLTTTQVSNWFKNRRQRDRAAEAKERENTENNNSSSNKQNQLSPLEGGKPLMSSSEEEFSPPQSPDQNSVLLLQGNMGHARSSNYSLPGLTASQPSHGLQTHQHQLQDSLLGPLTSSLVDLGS
#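 Six1/Eya2 binding was read as AlphaScreen signal after compounds were pinned into GST-Six1 plus His-tagged Eya2 (5X stock 250/500 nM) in pH 8.0 Tris/NaCl/TCEP buffer, beads added, then incubated 1 h, 37 C, dark.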
# DT40 TDP1 CPT: DT40-hTDP1 cell growth loss with CPT; chicken DT40 Tdp1-/-;hTDP1 cells + 20 nM CPT, ATP luminescence, 48 h; Potency, µM (top dose mostly 46.2 µM), most hits filed as inhibitors; 420,000 tested, 12% active; further: nearly all actives have a fitted effect of over 55% in size
#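 Chicken DT40 Tdp1-/- cells complemented with human TDP1, 400 cells/well, exposed to compounds plus 20 nM camptothecin for at least 48 h at 37 C; viability read as ATP content by CellTiter-Glo luminescence.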
# TDP1 cell noCPT: qHTS for Inhibitors of human tyrosyl-DNA phosphodiesterase 1 (TDP1): qHTS in cells in absence of CPT | DT40 Tdp1-/- hTDP1 cells, no CPT, ATP luminescence, 48 h | Potency, µM (series often up to 46.2 µM), usual class: inhibitors | 420,000 tested, 15% active | AID 686978, 2013; further: nearly all actives have a fitted effect of over 55% in size
#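 DT40 Tdp1-/-;hTDP1 cells, no CPT (DMSO vehicle only), 400 cells/well; compounds pin-transferred; ≥48 hr, 37 °C; CellTiter-Glo 30 min RT dark, luminescence read.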
# TDP1 block: blocks human tyrosyl-DNA phosphodiesterase 1 | Q9NUW8 | Potency, µM (highest dose often 130 µM), most hits filed as inhibitors | recombinant TDP1, AlphaScreen DNA substrate cleavage | AID 485290 | 350,000 tested, 0.28% active; further: nearly all actives have a fitted effect of over 40% in size
#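 Signal: AlphaScreen proximity between streptavidin donor and anti-FITC acceptor beads on intact substrate. Reaction: Tdp1 1 nM, substrate 15 nM final, 5 min RT after 15 min compound preincubation.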
# CtBP-E1A blk: inhibitors of CtBP/E1A interaction | AlphaScreen GST-E1A/His-CtBP binding, 1536-well; hits give low values | activity change, % (test concentration not listed) | AID 651724 | 340,000 tested, 0.49% active; in the data active means activity change below about -65%; inconclusive means mostly about -30% to -63%
#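 Protein mix (5X: 125 nM each GST-E1A, His-CtBP) was incubated with pinned compound 2 h at 37 deg C in dark, in 50 mM Tris pH 8.0 buffer with 300 mM NaCl. Glutathione donor and nickel acceptor beads followed; AlphaScreen signal read after 1 h.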
# IL-1B inflam inh: inhibitors of inflammasome signaling (IL-1 beta secretion); THP-1 LPS/ATP IL-1B secretion, AlphaLISA, 16 h; hits give low values; activity change, % at 57.5 µM; 360,000 tested, 4.7% active; AID 743279; in the data active means activity change below about -50%; inconclusive means mostly about -30% to -49%
#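 THP-1 cells pretreated 1 hr with compounds (up to 57.5 uM final), then stimulated with LPS (250 ng/mL final) plus ATP (1.25 mM final); secreted IL-1B measured by AlphaLISA after 16 hr, decreased signal indicating inhibition.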
# A number is an active result; 0 = inactive; ? = inconclusive; - = no result shown; ! = not active in a repeat; [ ] = remark or other dose. Unless noted, the call rests on the fitted dose curve; in most records, active means well fitted curve in the direction sought with a large enough effect; inconclusive means small, poorly fitted or top-dose-only effect, or another doubt; inactive means no such curve, though single readings can be large; an effect the other way counts as inactive or inconclusive.
SMILES,Six1-Eya2 blk,DT40 TDP1 CPT,TDP1 cell noCPT,TDP1 block,CtBP-E1A blk,IL-1B inflam inh
Nc1c(C(=O)O)cnc2c(-c3ccc(Cl)cc3)cnn12,0,0,0,0,0,0
Cn1c(=O)c2c(nc(NCc3ccccc3)n2Cc2ccc(F)cc2)n(C)c1=O,-,-,-,0,-,-
CCC(C)NS(=O)(=O)c1ccc(NC(=O)C2CCCO2)cc1 (stereo not drawn),0,0,0,0,0,0
COC(=O)[C@@H]1[C@@H](C)N(Cc2ccccc2)C(=O)N[C@H]1c1ccccc1,0,0,0,0[12.3 µM],0,0
COc1ccccc1OCCNC(=O)c1c(-c2ccccc2Cl)noc1C,0,?,?,0,0,0
O=C(Nc1cccnc1)c1cc(-c2cccc(Br)c2)nc2ccccc12,0,?,16.4µM,0,0,0
CCCC1=C(C(=O)OCC)C(c2ccc(N(C)C)cc2)n2ncnc2N1 (stereo not drawn),0,?,26µM,0,0,0
COc1ccccc1Nc1nnc(SCC2CCCCO2)s1 (stereo not drawn),0,6.51µM,?,-,0,0
Cc1ccc2nc(N3CCN(CCO)CC3)nc(-c3ccccc3)c2c1,0,?,?,-,0,?
COc1ccc(NC(=O)NCc2ccccn2)cc1,0,0,0,0,0,0
COc1ccc(NC(=O)N2CCCCCC2)c(OC)c1,0,0,0,0,0,0
O=C(CSCc1ccccc1)Nc1cccc(F)c1,0,7.3µM,?,0,0,0
O=C(N/N=C/c1ccc(Cl)cc1Cl)c1ccc2nc[nH]c2c1,0,?,?,0,-,0
Oc1ccc(Cl)cc1CNc1ccc(Br)cn1,0,0,0,0,0,?
CCOC(=O)c1c(NC(=O)/C=C\C(=O)O)sc(C)c1-c1ccccc1,0,?,?,0,0,-98.7
Fc1cccc(NC(=S)NC2CCCCCCC2)c1,0,23µM,?,0,0,?
Cc1nc(Nc2ccc3c(c2)OCCO3)c2c(C)c(C)sc2n1,0,?,21µM,0,0,0
COc1cccc(C2C(C(=O)c3ccc(C)o3)=C(O)C(=O)N2CCN2CCOCC2)c1OC (stereo not drawn),0,0,0,0,0,0
O=C(C1CCCCC1)N(Cc1nc2sc3c(c2c(=O)[nH]1)CCCC3)Cc1cccs1,0,?,13µM,0,0,0
Cc1ccc(-c2nn(-c3ccccc3)cc2C(=O)N2CCN(C3CCS(=O)(=O)C3)CC2)cc1 (stereo not drawn),0,0,0,0,0,0
Cc1cccc(NC(=O)Cn2cc(C=O)c3ccccc32)c1,0,?,?,-,0,0
N#CCc1ccc(OCCCN2CCC(C(O)(c3ccccc3)c3ccccc3)CC2)cc1,0,23µM,21µM,-,0,?
O=C(CCOc1ccccc1)N(Cc1cccnc1)c1nc2c(F)cccc2s1,-,13µM,7.3µM,0,-,-
COc1cc(N=c2c([N+](=O)[O-])nn(-c3ccc4c(c3)OCCO4)n2O)cc(OC)c1,0,1.46µM,1.64µM,0,?,0
O=c1oc2ccccc2nc1/C=C(\O)c1ccc(Br)cc1,0,?,?,0,0,0
SMILES,Six1-Eya2 blk,DT40 TDP1 CPT,TDP1 cell noCPT,TDP1 block,CtBP-E1A blk,IL-1B inflam inh
CC(C)(C)NS(=O)(=O)c1ccc(CCC(=O)Nc2cc(Cl)ccc2Oc2ccccc2)cc1,0,?,?,0,0,-63
CC1CCCCN1C(=O)c1ccc2c(c1)N(Cc1ccc(F)cc1)C(=O)c1ccccc1S2(=O)=O (stereo not drawn),-,?,18µM,0,-,-
CC(=O)N1CCN(S(=O)(=O)c2cccc(C(=O)OCc3ccc(F)cc3)c2)CC1,0,?,18µM,-,0,0
C=CCN1C(=O)C(O)(CC(=O)c2ccc(OC)cc2OC)c2cc(Br)ccc21 (stereo not drawn),0,?,?,0,0,0
COc1ccc(CNC(=O)CCc2nc(-c3ccccc3F)no2)c(OC)c1,0,0,?,0,0,0
O=C1CCN(CCc2ccccc2)CCN1[C@H](CSc1ccc(Br)cc1)Cc1ccccc1,0,16µM,15µM,0,0,0
O=C(NC1CCCc2ccccc21)c1cc(Cl)ccn1 (stereo not drawn),0,0,0,0,0,0
Cc1ccc2[nH]c(=O)c3cc(C(=O)N(CCCOC(C)C)Cc4ccco4)sc3c2c1,0,23µM,12µM,0,0,0
O=C(CN1CCCC1)Nc1ccc(OCc2ccccc2)cc1,0,0,?,0,-,?
CCCn1c(N)c(Sc2ccccc2)c(=O)n(CCC)c1=O,0,?,15µM,0,0,0
Cc1cc(Cl)ccc1C(O)c1ncc(-c2ccccc2Cl)[nH]1 (stereo not drawn),0,21µM,?,-,0,0
COc1ccc(CCNC(=O)CCc2c(C)nc3c(c(C)nn3-c3ccccc3)c2C)c(OC)c1,-,23.1µM,16.4µM,0,-,-
